The values that follow come from PubChem BioAssay.

Calls of active or inactive are those of the source.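 How the source made its calls, unless noted: active means compounds lowering colon cancer cell viability after pretreatment blocking the GSK3B kinase; inactive means the rest.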

The nature of assay [1]: Wnt pathway potentiators raising nuclear beta-catenin – imaging, WNT3A-conditioned medium, mouse C2C12, NPC library, primary screen (AID 1117326; in the data active means nuclear beta-catenin stimulation mostly above about 4.2%, no sharp cut-off; inactive means mostly below about 10%; further: reference of the scale not given here). The conditions noted are these: stronger effect = higher value.
The nature of assay [2]: stimulators of insulin release from INS-1E, primary screen, cell-based, 5 mM glucose, NPC library (AID 1117329;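 active means compound raises insulin release from rat beta cells at 5 mM glucose, no numeric limit stated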; further: reference of the scale not given here). Conditions: rat INS-1E insulin secretion, at 10 µM, stronger effect = higher value.
Assay [3] is described as follows: growth inhibition of GSK3B-pretreated HCT116 cells – cell-based, CellTiter-Glo, 0.2 to 20 µM (AID 1117336). Conditions: HCT116 viability after GSK3B inhibitor, at 20 µM, stronger effect = higher value.
The nature of assay [4]: inhibition of endothelial tube formation, primary screen, imaging, VEGF stimulated, CD31 staining, tube area, NPC library (AID 1117340;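 active means compound that reduces growth-factor-driven endothelial tube area in a mixed cell culture, no cutoff stated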). Conditions: VEGF-stimulated ADSC/ECFC co-culture, at 10 µM, stronger effect = higher value.
A short description of assay [5]: GLP1 release stimulators, primary, NCI-H716, NPC library (AID 1117341;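 active means compound raises GLP1 secretion from the human gut endocrine cells, with no numeric limit stated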; further: reference of the scale not given here). The conditions noted are these: NCI-H716 cells, at 10 µM, stronger effect = higher value.
A short description of assay [6]: HCT116 colon cancer cell growth inhibition, primary screen, CellTiter-Glo luminescence, NPC library (AID 1117342;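 active means compounds that lower survival of HCT116 colon cancer cells in the luminescence readout, no numeric limit stated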). Conditions: at 20 µM (top of the series).
Assay [7] is described as follows: reduced SW480 viability measured with CellTiter-Glo, NPC library, primary (AID 1117343;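 active means compounds that lower viability of the colon cancer cells in the luminescence readout, with no numeric limit stated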). Conditions: CellTiter-Glo luminescence; at 20 µM (top of the series). (In general: ATP-based viability assays read luminescence as a measure of living cells.)
Assay [8] in a line: NPC library primary testing for decreased DLD-1 cell viability via CellTiter-Glo (AID 1117346;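 active means compounds that lower survival of DLD-1 colon cancer cells in the luminescence readout, no cutoff given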). Conditions: DLD-1 viability, CellTiter-Glo luminescence; at 20 µM (top of the series).

With `C[C@H]1O[C@@H](O[C@H]2CC[C@@]3(C)[C@H](CC[C@@H]4[C@@H]3C[C@@H](O)[C@]3(C)[C@@H](C5=CC(=O)OC5)CC[C@]43O)C2)C[C@H](O)[C@@H]1O[C@H]1C[C@H](O)[C@H](O[C@H]2C[C@H](O)[C@H](O[C@@H]3O[C@H](CO)[C@@H](O)[C@H](O)[C@H]3O)[C@@H](C)O2)[C@@H](C)O1`, the nuclear beta-catenin stimulation is -1% (inactive) in assay [1] (at 10 µM) and -0.7% in assay [1] (stimulation, at 2 µM). Moreover, the insulin secretion stimulation in assay [2] was -0.5% (inactive). In addition, the viability decrease in assay [3] is 65% (active). Moreover, the tube area decrease in assay [4] was 108% (active). Further, the GLP1 secretion stimulation in assay [5] was 8% (inactive). For the same compound, the inhibition of viability in assay [6] was 54.5% (active). Moreover, the viability decrease (inhibition) in assay [7] was 69.4% (active); in assay [8], 79.5% (active).

On to `N[C@@H](Cc1cc(I)c(O)c(I)c1)C(=O)O`, for which the nuclear beta-catenin stimulation in assay [1] (at 10 µM) is 15% (inactive); in assay [1] (stimulation, at 2 µM), 3.2%. Further, in assay [2], the insulin secretion stimulation is -1% (inactive). The viability decrease in assay [3] was -3.6% (inactive). Also, the tube area decrease in assay [4] is 26.5% (inactive). Moreover, the GLP1 secretion stimulation in assay [5] is -3.4% (inactive). The inhibition of viability in assay [6] was 3.4% (inactive). Besides, the values for the viability decrease (inhibition) in assay [7] and in assay [8] were 24.1% (inactive) and -15.2% (inactive), respectively.

In the case of `Cc1cc(CC(=O)O)c(C)n1-c1ccc(Cl)cc1`, the nuclear beta-catenin stimulation was -0.5% (inactive) in assay [1] (at 10 µM) and -0.4% in assay [1] (stimulation, at 2 µM). For the same compound, the insulin secretion stimulation in assay [2] was 2.3% (inactive). Moreover, in assay [3], the viability decrease is -14.4% (inactive). Moreover, in assay [4], the tube area decrease is 1.3% (inactive). In addition, the GLP1 secretion stimulation in assay [5] is -0.2% (inactive). In addition, in assay [6], the inhibition of viability is 7.9% (inactive). For the same compound, the viability decrease (inhibition) is 11.7% (inactive) in assay [7] and -14.3% (inactive) in assay [8].

`CN1CCC[C@@H]1c1cccnc1`: the nuclear beta-catenin stimulation in assay [1] (at 10 µM) was -0.7% (inactive); in assay [1] (stimulation, at 2 µM), 1.5%. In addition, the insulin secretion stimulation in assay [2] is 1.5% (inactive). Also, in assay [3], the viability decrease was -2.3% (inactive). Also, in assay [4], the tube area decrease was 12.5% (inactive). The GLP1 secretion stimulation in assay [5] is 3.1% (inactive). For the same compound, in assay [6], the inhibition of viability is -5.8% (inactive). Also, the viability decrease (inhibition) was 25.8% (inactive) in assay [7] and -23.3% (inactive) in assay [8].

As to `CCN(CC)CC(=O)OCC(=O)[C@@]1(O)CC[C@H]2[C@@H]3CCC4=CC(=O)CC[C@]4(C)[C@H]3[C@@H](O)C[C@@]21C`, the nuclear beta-catenin stimulation in assay [1] (at 10 µM) is -0.5% (inactive); in assay [1] (stimulation, at 2 µM) it was -0.8%. For the same compound, the insulin secretion stimulation in assay [2] was -0.5% (inactive). In addition, the viability decrease in assay [3] is -24.6% (inactive). Also, the tube area decrease in assay [4] was 0.8% (inactive). In assay [5], the GLP1 secretion stimulation is 1.1% (inactive). Further, the inhibition of viability in assay [6] is -15.9% (inactive). In addition, the viability decrease (inhibition) in assay [7] was 37.2% (inactive); in assay [8] it was -9.9% (inactive).

As to `CC(C=CC1=C(C)CCCC1(C)C)=CC=CC(C)=CC(=O)Oc1c(C)c(C)c2c(c1C)CC[C@@](C)(CCC[C@H](C)CCC[C@H](C)CCCC(C)C)O2`, the nuclear beta-catenin stimulation in assay [1] (at 10 µM) is 2.1% (inactive); in assay [1] (stimulation, at 2 µM), 2.2%. In assay [2], the insulin secretion stimulation is 2.9% (inactive). Moreover, the viability decrease in assay [3] is 2.5% (inactive). For the same compound, in assay [4], the tube area decrease is -4.2% (inactive). Further, the GLP1 secretion stimulation in assay [5] is 2.3% (inactive). In addition, the inhibition of viability in assay [6] was 32.1% (inactive). In addition, the viability decrease (inhibition) in assay [7] is -36.9% (inactive); in assay [8], 4% (inactive).

On to `NNC(=O)CP(=O)(c1ccccc1)c1ccccc1`, for which the nuclear beta-catenin stimulation is 1.5% (inactive) in assay [1] (at 10 µM) and 0.6% in assay [1] (stimulation, at 2 µM). Further, in assay [2], the insulin secretion stimulation was -2% (inactive). Further, the viability decrease in assay [3] is -2.45% (inactive). Further, the tube area decrease in assay [4] is 34.3% (inactive). Further, the GLP1 secretion stimulation in assay [5] was 1.1% (inactive). In assay [6], the inhibition of viability is -12.6% (inactive). Also, the viability decrease (inhibition) is 10% (inactive) in assay [7] and 7.2% (inactive) in assay [8].

As for `O=C1OC2(c3ccccc31)c1cc(Br)c(O)c(Br)c1Oc1c2cc(Br)c(O)c1Br`, the nuclear beta-catenin stimulation in assay [1] (at 10 µM) is -0.8% (inactive); in assay [1] (stimulation, at 2 µM), -2.9%. Besides, the insulin secretion stimulation in assay [2] is 0.5% (inactive). Moreover, in assay [3], the viability decrease is 32.8% (inactive). Moreover, the tube area decrease in assay [4] is -24.2% (inactive). Moreover, the GLP1 secretion stimulation in assay [5] is 17.7% (inactive). The inhibition of viability in assay [6] is 7.8% (inactive). For the same compound, the viability decrease (inhibition) in assay [7] is 24.1% (inactive); in assay [8], -5.4% (inactive).

On to `CC(CCc1ccc2c(c1)OCO2)NN` (stereo unspecified), for which the nuclear beta-catenin stimulation in assay [1] (at 10 µM) was 0.2% (inactive); in assay [1] (stimulation, at 2 µM), 0.2%. Besides, the insulin secretion stimulation in assay [2] was -2.2% (inactive). Also, in assay [3], the viability decrease was 57.8% (active). For the same compound, in assay [4], the tube area decrease was 23.7% (inactive). For the same compound, the GLP1 secretion stimulation in assay [5] is 2.3% (inactive). Moreover, in assay [6], the inhibition of viability was 84.6% (active). The results for the viability decrease (inhibition) in assay [7] and in assay [8] were 97.6% (active) and 17.7% (inactive), respectively.

Turning to `O=C(OC1C[C@@H]2CC3C[C@@H](C1)N2CC3=O)c1c[nH]c2ccccc12` (stereo partly specified), the nuclear beta-catenin stimulation in assay [1] (at 10 µM) was -1.1% (inactive); in assay [1] (stimulation, at 2 µM), -0.5%. For the same compound, the insulin secretion stimulation in assay [2] is 10.8% (inactive). In addition, the viability decrease in assay [3] was 4.3% (inactive). Further, in assay [4], the tube area decrease was -15.2% (inactive). Besides, in assay [5], the GLP1 secretion stimulation was 0.9% (inactive). Also, the inhibition of viability in assay [6] was 42% (inactive). For the same compound, the viability decrease (inhibition) was 12.6% (inactive) in assay [7] and 17.7% (inactive) in assay [8].

Consider `O=C(O)Cc1ccc2c(c1)C(=O)c1ccccc1CO2`, for which the nuclear beta-catenin stimulation is 0.5% (inactive) in assay [1] (at 10 µM) and 0.6% in assay [1] (stimulation, at 2 µM). The insulin secretion stimulation in assay [2] was 0.2% (inactive). Besides, the viability decrease in assay [3] is -4.5% (inactive). The tube area decrease in assay [4] is -16.2% (inactive). Also, the GLP1 secretion stimulation in assay [5] is 1.7% (inactive). The inhibition of viability in assay [6] is -7.1% (inactive). Moreover, the viability decrease (inhibition) is -5.2% (inactive) in assay [7] and -10.1% (inactive) in assay [8].

`C[C@@H]1CCC[C@H](C)N1CCCC(O)(c1ccccc1)c1ccccn1` (stereo partly specified): the nuclear beta-catenin stimulation in assay [1] (at 10 µM) is 1% (inactive); in assay [1] (stimulation, at 2 µM) it was 0%. Also, in assay [2], the insulin secretion stimulation was 2.6% (inactive). Besides, the viability decrease in assay [3] was -50.8% (inactive). Besides, the tube area decrease in assay [4] was 12.8% (inactive). Besides, the GLP1 secretion stimulation in assay [5] is 1.3% (inactive). The inhibition of viability in assay [6] is -3.7% (inactive). Moreover, the viability decrease (inhibition) is 14.7% (inactive) in assay [7] and -14.8% (inactive) in assay [8].

`N#C/C(=C1/SC[C@@H](c2ccc(Cl)cc2Cl)S1)n1ccnc1`: the nuclear beta-catenin stimulation in assay [1] (at 10 µM) was 0.7% (inactive); in assay [1] (stimulation, at 2 µM) it was 2.8%. For the same compound, in assay [2], the insulin secretion stimulation is 2.35% (inactive). Further, the viability decrease in assay [3] is 88% (active). In assay [4], the tube area decrease is 23.8% (inactive). For the same compound, the GLP1 secretion stimulation in assay [5] was -1.8% (inactive). In addition, the inhibition of viability in assay [6] is 101% (active). Besides, the viability decrease (inhibition) in assay [7] was 116% (active); in assay [8], 84.3% (active).

Consider `CCCCCCCC/C=C\CCCCCCCCN`, for which the nuclear beta-catenin stimulation in assay [1] (at 10 µM) is -3.5% (inactive); in assay [1] (stimulation, at 2 µM) it was 2.6%. For the same compound, the insulin secretion stimulation in assay [2] is -0.6% (inactive). Further, the viability decrease in assay [3] was 18.7% (inactive). In addition, the tube area decrease in assay [4] was 90% (active). Besides, the GLP1 secretion stimulation in assay [5] is 24.7% (active). Further, in assay [6], the inhibition of viability is 33.8% (inactive). The viability decrease (inhibition) is 147% (active) in assay [7] and 106% (active) in assay [8].
